For 15 compounds, Potency and outcome results are on record in PubChem BioAssay (Tox21).

“And” between values parts separate entries of the source, which are not always exact repeats. Identical values can stand only once. Records with an inconclusive call do not appear. More than one record can exist for a structure, and the calls need not agree. The source made the active and inactive calls. Unless noted, calls follow the shape of the dose curve; as a rule, active = well fitted curve in the direction sought with a large enough effect in the repeat runs; inconclusive = weak or mixed curves; inactive = no such curve, though single readings can be large; an effect the other way counts as inactive or inconclusive.

The nature of assay [1]: qHTS assay to test for compound auto fluorescence at 535 nm (green) in HEK293 cells (AID 720680).
A short description of assay [2]: qHTS assay to test for compound auto fluorescence at 460 nm (blue) in HEK293 cell free culture (AID 720681). Put shortly:
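Compounds were added to cell-free DMEM with 10% FBS and fluorescence read directly. The blue channel used 405 nm excitation and 460 nm emission, with triamterene as the reference fluorophore.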
For orientation: In qHTS, concentration-response curves come from the screen itself.

A short description of assay [3]: qHTS assay to test for compound auto fluorescence at 590 nm (red) in HEK293 cell free culture (AID 720683). Put shortly: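 Cell-free wells of DMEM with 10% FBS received compound, and intrinsic fluorescence was read at excitation/emission 540/590 nm. Values expressed as equivalence to Rose Bengal sodium.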
The nature of assay [4]: qHTS assay to test for compound auto fluorescence at 590 nm (red) in HepG2 cell free culture (AID 720684). Put shortly: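 Compounds are added to culture medium (MEM, 10% FBS) lacking cells, then fluorescence is read at excitation 540 nm, emission 590 nm, with Rose Bengal sodium as the equivalency standard.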
The nature of assay [5]: qHTS assay to test for compound auto fluorescence at 460 nm (blue) in HepG2 cell free culture (AID 720685). An outline of the steps: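 Compound (23 nL) or DMSO pinned into cell-free MEM with 10% FBS; blue fluorescence read at 405/460 nm excitation/emission, expressed as auto-fluorescence equivalency to triamterene.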
Assay [6] can be described thus: qHTS assay to test for compound auto fluorescence at 535 nm (green) in HepG2 cell free culture (AID 720686).
Assay [7] can be described thus: qHTS assay to test for compound auto fluorescence at 460 nm (blue) in HepG2 cells (AID 720687). An outline of the steps:
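HepG2 cells in MEM with 10% FBS, attached overnight at 37 C, were exposed to compound or DMSO for 1 hr at 37 C, 5% CO2. Blue fluorescence was read at 405/460 nm, with triamterene as reference fluorophore.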

Assay [8] is described as follows: qHTS assay to identify small molecule antagonists of the glucocorticoid receptor (GR) signaling pathway - cell viability counter screen (AID 720693). Also: nearly all actives have a fitted effect of over 55% in size. Also: potency is read from the fitted curve at half-maximal effect.
Assay [9] can be described thus: qHTS assay for identifying genotoxic compounds that show differential cytotoxicity against isogenic chicken DT40 cell lines with known DNA damage response pathways - wild type cell line (AID 743012). Also: nearly all actives have a fitted effect of over 60% in size. Also: potency is read from the fitted curve at half-maximal effect. Put shortly:
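Wild type DT40, 300 cells/well, ~0.5 h settle at 37 C/5% CO2; compounds in DMSO added by pintool; 40 h at 37 C/5% CO2; CellTiter-Glo, 30 min RT; luminescence.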

Assay [10] can be described thus: qHTS assay for identifying genotoxic compounds that show differential cytotoxicity against isogenic chicken DT40 cell lines with known DNA damage response pathways - Rev3 mutant cell line (AID 743014). Also: nearly all actives have a fitted effect of over 55% in size. Also: potency is read from the fitted curve at half-maximal effect.
A short description of assay [11]: qHTS assay for identifying genotoxic compounds that show differential cytotoxicity against isogenic chicken DT40 cell lines with known DNA damage response pathways - Rad54/Ku70 mutant cell line (AID 743015). Also: nearly all actives have a fitted effect of over 60% in size. Also: potency is read from the fitted curve at half-maximal effect.
A short description of assay [12]: qHTS assay to identify small molecule antagonists of the androgen receptor (AR) signaling pathway - cell viability counter screen (AID 743033; also: nearly all actives have a fitted effect of over 45% in size; also: potency is read from the fitted curve at half-maximal effect).
Assay [13] can be described thus: qHTS assay to identify small molecule antagonists of the androgen receptor (AR) signaling pathway using the MDA cell line - cell viability counter screen (AID 743041; also: nearly all actives have a fitted effect of over 45% in size; also: potency is read from the fitted curve at half-maximal effect). Put shortly: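 Same-well cytotoxicity was assessed by CellTiter-Fluor in MDA-kb2 AR-luc cells after 16 h of compound treatment under R1881 agonism.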
Assay [14] addresses Androgen receptor (Homo sapiens) (UniProt P10275). Put plainly: qHTS assay to identify small molecule antagonists of the androgen receptor (AR) signaling pathway using the MDA cell line (AID 743042; also: nearly all actives have a fitted effect of over 55% in size; also: potency is read from the fitted curve at half-maximal effect). Put shortly:
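MDA-kb2 breast carcinoma cells carrying MMTV-luciferase (AR/GR responsive) were co-treated with compounds and the agonist R1881 for 16 h at 37C. Inhibition read as ONE-Glo luminescence; CellTiter-Fluor fluorescence measured in parallel for cytotoxicity.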

Assay [15] concerns the target Glucocorticoid receptor (Homo sapiens) (UniProt P04150). As to the kind of experiment: qHTS assay to identify small molecule agonists of the glucocorticoid receptor (GR) signaling pathway (AID 720691; active = well fitted activation curve with a large enough effect in the signal ratio in the repeat runs, not every such curve was filed as active; the % refers to the signal ratio; also: potency is read from the fitted curve at half-maximal effect). The note with it: GR-bla HeLa, beta-lactamase reporter ratio, 18 h; activation: at 62.4 µM (top of the series). Put shortly: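 Fluorescence intensity from LiveBLAzer B/G FRET substrate (2 h, room temperature) reports beta-lactamase expression driven by the glucocorticoid response element in GR-bla HeLa cells after 18 h compound exposure at 37 C.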

Assay [16] addresses Androgen receptor (Homo sapiens) (UniProt P10275). Put plainly: qHTS assay to identify small molecule antagonists of the androgen receptor (AR) signaling pathway (AID 743035; active = well fitted inhibition curve with a large enough effect in the signal ratio in the repeat runs, not every such curve was filed as active; the % refers to the signal ratio; also: potency is read from the fitted curve at half-maximal effect). An outline of the steps: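 Fluorescence from a beta-lactamase FRET substrate (LiveBLAzer B/G, 2 h, room temperature) measured inhibition of R1881-stimulated signaling in GeneBLAzer AR-UAS-bla HEK293 cells exposed to compound for 16 h at 37C.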

The target in assay [17] is Glucocorticoid receptor (Homo sapiens) (UniProt P04150). Put plainly: qHTS assay to identify small molecule antagonists of the glucocorticoid receptor (GR) signaling pathway (AID 720692; active = well fitted inhibition curve with a large enough effect in the signal ratio in the repeat runs, not every such curve was filed as active; the % refers to the signal ratio). An outline of the steps: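 HeLa GR-bla cells; cmpd + dex 5 nM final, 18 h 37 C; LiveBLAzer B/G FRET substrate 2 h RT; fluorescence intensity read. Antagonist mode, qHTS.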
Assay [18] addresses Androgen receptor (Homo sapiens) (UniProt P10275). As to the kind of experiment: qHTS assay to identify small molecule agonists of the androgen receptor (AR) signaling pathway (AID 743036; active = well fitted activation curve with a large enough effect in the signal ratio in the repeat runs, with a control signal flat, not every such curve was filed as active; the % refers to the signal ratio). Put shortly:
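Quantitative HTS of the Tox21 10K library in HEK293 cells bearing a stably integrated UAS-controlled beta-lactamase reporter. Compound exposure lasted 16 h at 37C. Reporter activity was detected by FRET substrate fluorescence after 2 h at room temperature.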

For assay [19] the target is unchanged. Put plainly: qHTS assay to identify small molecule agonists of the androgen receptor (AR) signaling pathway using the MDA cell line (AID 743040; also: nearly all actives have a fitted effect of over 20% in size). Put shortly:
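Human breast carcinoma MDA-kb2 reporter cells (MMTV-luc, AR/GR elements) were treated for 16 h at 37C in 0% CO2 following a 5 h settling period. Signal was quantified by ONE-Glo luminescence.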

Chain of Androgen receptor (Homo sapiens) (P10275 whole entry, looked up): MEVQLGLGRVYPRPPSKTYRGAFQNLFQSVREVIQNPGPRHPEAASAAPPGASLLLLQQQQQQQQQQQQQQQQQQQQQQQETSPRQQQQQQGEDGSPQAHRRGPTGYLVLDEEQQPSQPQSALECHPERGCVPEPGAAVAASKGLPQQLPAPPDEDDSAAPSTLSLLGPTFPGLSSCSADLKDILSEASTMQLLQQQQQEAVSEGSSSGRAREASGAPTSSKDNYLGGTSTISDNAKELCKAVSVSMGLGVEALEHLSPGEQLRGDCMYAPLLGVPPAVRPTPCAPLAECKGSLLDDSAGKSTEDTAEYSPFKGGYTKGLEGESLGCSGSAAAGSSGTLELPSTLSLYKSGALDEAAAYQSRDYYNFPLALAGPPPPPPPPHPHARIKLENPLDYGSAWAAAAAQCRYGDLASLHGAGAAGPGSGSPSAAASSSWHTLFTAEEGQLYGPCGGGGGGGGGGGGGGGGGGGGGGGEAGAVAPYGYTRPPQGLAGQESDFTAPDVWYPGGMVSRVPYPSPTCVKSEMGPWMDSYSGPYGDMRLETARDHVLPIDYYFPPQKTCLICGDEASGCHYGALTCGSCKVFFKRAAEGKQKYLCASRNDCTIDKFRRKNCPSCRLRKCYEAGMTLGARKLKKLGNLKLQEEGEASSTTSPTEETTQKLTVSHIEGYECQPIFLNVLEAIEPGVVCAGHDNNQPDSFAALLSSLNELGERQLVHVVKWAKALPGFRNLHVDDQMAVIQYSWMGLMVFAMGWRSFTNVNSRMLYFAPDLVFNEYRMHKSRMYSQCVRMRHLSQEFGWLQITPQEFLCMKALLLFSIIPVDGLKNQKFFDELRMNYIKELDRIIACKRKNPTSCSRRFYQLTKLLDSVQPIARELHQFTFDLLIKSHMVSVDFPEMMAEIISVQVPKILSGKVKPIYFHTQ
Chain of Glucocorticoid receptor (Homo sapiens) (P04150 whole entry, looked up): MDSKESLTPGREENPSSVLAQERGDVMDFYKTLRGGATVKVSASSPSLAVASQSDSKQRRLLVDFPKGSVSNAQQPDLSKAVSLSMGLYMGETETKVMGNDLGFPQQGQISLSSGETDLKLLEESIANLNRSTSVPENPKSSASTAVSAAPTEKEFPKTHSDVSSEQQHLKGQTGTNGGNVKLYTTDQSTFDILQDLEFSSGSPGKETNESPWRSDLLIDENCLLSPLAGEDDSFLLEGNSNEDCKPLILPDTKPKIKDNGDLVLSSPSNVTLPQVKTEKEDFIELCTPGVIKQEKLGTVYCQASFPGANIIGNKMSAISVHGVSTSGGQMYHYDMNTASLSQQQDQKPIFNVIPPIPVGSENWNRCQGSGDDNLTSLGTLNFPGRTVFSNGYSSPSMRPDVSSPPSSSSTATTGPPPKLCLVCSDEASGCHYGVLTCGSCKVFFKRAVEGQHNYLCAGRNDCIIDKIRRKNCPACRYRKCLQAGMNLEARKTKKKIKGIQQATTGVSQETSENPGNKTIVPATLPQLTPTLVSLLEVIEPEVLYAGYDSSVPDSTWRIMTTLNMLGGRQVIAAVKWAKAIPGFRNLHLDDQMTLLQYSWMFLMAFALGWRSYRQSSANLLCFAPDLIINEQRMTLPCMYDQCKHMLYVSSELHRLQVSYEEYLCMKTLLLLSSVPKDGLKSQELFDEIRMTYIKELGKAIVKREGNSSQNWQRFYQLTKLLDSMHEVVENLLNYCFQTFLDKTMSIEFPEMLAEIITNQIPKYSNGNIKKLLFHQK

For `CCCCCCCCCCCCCC[n+]1ccccc1`, the Potency result in [1], in assay [2], in assay [3], in assay [4], in [5] and in assay [6] was “inactive” each time. Further, the Potency result in [7] is “inactive”. The Potency in [8] is 13.8 µM (active); in assay [9], 0.122 µM (active); in assay [10], 0.077 µM (active); in [11] it was 0.109 µM (active); in [12] it was 12.3 µM (active); in assay [13] it was 4.33 µM (active).
Regarding `COCC(=O)O[C@]1(CCN(C)CCCc2nc3ccccc3[nH]2)CCc2cc(F)ccc2[C@@H]1C(C)C`, the Potency entry in assay [1], in [2], in assay [3], in assay [4], in assay [6] and in assay [7] was “inactive” in each case. Besides, the Potency in assay [8] was 10.7 µM (active); in assay [9] it was 2.37 µM (active); in assay [10], 4.22 µM (active); in assay [11], 4.73 µM (active); in [12] it was 10.7 µM (active); in assay [13], 9.44 µM (active). Besides, the Potency in assay [14] is 7.5 µM (active).
With `CN(C)c1ccc(N=Nc2ccccc2C(=O)O)cc1`, the Potency result in assay [1], in assay [2], in [3], in [4], in assay [5] and in assay [6] was “inactive” throughout. In addition, the Potency entry in [7], in assay [15], in assay [10], in assay [12] and in assay [13] was “inactive” in each case.
On to `CCN1CCN(c2cc(-c3ccc(F)cc3)c3c(n2)CCCCCC3)CC1`, for which the Potency entry in [1], in assay [2], in assay [3], in [4], in [5] and in assay [6] was “inactive” each time. Further, the Potency entry in assay [7], in assay [15], in assay [11], in [12], in assay [16] and in assay [13] was “inactive” each time. Besides, the Potency entry in assay [14] was “inactive”.
With `CC(C)(C)CC(C)(C)c1ccccc1O`, the Potency entry in assay [1], in assay [2], in assay [3], in [4], in assay [5] and in [6] was “inactive” throughout. In addition, the Potency entry in assay [7] and in [13] was “inactive” in each case. The Potency was 34.9 µM (active) in assay [8], 24.5 µM (active) in assay [10], 54.8 µM (active) in assay [11] and 39.1 µM (active) in assay [12].
For `Oc1c(Br)cc(Br)c2cccnc12`, the Potency result in assay [1], in [2], in assay [3], in assay [4], in [6] and in [7] was “inactive” in each case. Moreover, the Potency result in assay [8], in assay [12] and in assay [13] was “inactive” in each case. Besides, the Potency in assay [10] was 11.9 µM (active); in assay [11] it was 13.3 µM (active).
For `CCN(CC)CCNc1ccc(CO)c2sc3ccccc3c(=O)c12`, the Potency entry in assay [1], in assay [2], in assay [3], in assay [4], in assay [6] and in assay [7] was “inactive” each time. For the same compound, the Potency entry in assay [8] is “inactive”. Besides, the Potency in assay [15] was 19 µM (active); in assay [9], 0.841 µM (active); in assay [10] it was 0.298 µM (active); in assay [11], 0.237 µM (active); in assay [13], 26.6 µM (active).
For the compound `CC(C)OC(=O)c1cc(C(=O)OC(C)C)cc([N+](=O)[O-])c1`, the Potency entry in assay [1], in assay [2], in [3], in [4], in assay [5] and in assay [6] was “inactive” each time. The Potency entry in assay [7], in [15], in assay [8] and in assay [12] was “inactive” in each case. Moreover, the Potency in assay [11] is 55.8 µM (active).
Consider `Cc1ccc2ccc3cccc4ccc1c2c34`, for which the Potency entry in assay [1], in assay [2], in assay [3], in [4], in assay [5] and in assay [6] was “inactive” in each case. Also, the Potency entry in assay [7], in [15], in assay [8], in [9], in assay [10] and in [11] was “inactive” each time.
As for `CC(C)c1ccc(O)c(C(C)C)c1`, the Potency entry in assay [1], in [2], in assay [3], in assay [4], in [5] and in assay [6] was “inactive” each time. Moreover, the Potency entry in assay [8] and in [13] was “inactive” each time. Moreover, the Potency was 54.5 µM (active) in assay [9], 54.5 µM (active) in [10], 48.6 µM (active) in assay [11] and 49 µM (active) in [12].
With `CC1=C(/C=C/C(C)=C/C=C/C(C)=C/C(=O)Nc2ccc(O)cc2)C(C)(C)CCC1`, the Potency result in assay [1], in [2], in assay [3], in assay [4], in [5] and in assay [6] was “inactive” throughout. Further, the Potency result in [7] was “inactive”. The Potency in [8] is 44.8 µM (active); in assay [9], 9.44 µM (active) and 22.2 µM (active); in [10], 13.3 µM (active) and 9.94 µM (active); in assay [11], 9.44 µM (active) and 9.94 µM (active); in assay [12], “inactive and 44.8 µM (active)”; in assay [16] it was 23.9 µM (active) and 14.2 µM (active). The Potency in assay [13] was 23.7 µM (active) and 44.4 µM (active); in [14] it was 29.8 µM (active) and 28 µM (active).
As for `NCCCCCCNCCCCCCN`, the Potency result in assay [1], in [2], in [3], in assay [4], in assay [6] and in [7] was “inactive” each time. Also, the Potency result in assay [15], in assay [17], in assay [8], in [12] and in assay [13] was “inactive” each time. Further, the values for the Potency in assay [9], in assay [10] and in assay [11] were 7.57 µM (active), 6.75 µM (active) and 5.36 µM (active), respectively.
For the compound `C=CC(=O)OCCC#N`, the Potency entry in [1], in [2], in assay [3], in [4], in assay [6] and in [7] was “inactive” in each case. In addition, the Potency result in [15], in assay [8], in assay [10], in [12], in assay [16] and in assay [13] was “inactive” throughout. Moreover, the Potency result in assay [14] was “inactive”. Further, the call in [18] was inactive.
As for `O=C1C=CC(=O)N1c1ccccc1`, the Potency result in assay [1], in assay [2], in assay [3], in [4], in assay [5] and in assay [6] was “inactive” each time. Further, in [7], the Potency entry is “inactive”. In addition, the Potency is 1.09 µM (active) in assay [9]; 1.22 µM (active) in assay [10]; 1.37 µM (active) in [11]; 12.3 µM (active) in assay [12]; 48.6 µM (active) in assay [13]; 27.3 µM (active) in assay [14].
As for `O=C1OC(OC(=O)c2cccnc2Nc2cccc(C(F)(F)F)c2)c2ccccc21` (configuration not stated), the Potency result in [1], in [2], in assay [3], in assay [4], in assay [6] and in [7] was “inactive” each time. In addition, the Potency result in [15], in [17], in assay [8], in assay [10], in [11] and in assay [12] was “inactive” in each case. Besides, the Potency entry in [16], in assay [19], in assay [13] and in [14] was “inactive” throughout.
